Source: PubChem (National Center for Advancing Translational Sciences (NCATS))
TRPV1 ag = agonists of human vanilloid receptor 1 (TRPV1); 320,000 compounds, 0.19% hits; TRPV1-expressing cells, Fluo-8 calcium influx, agonist mode; AID 540275; activation, % at 8.33 µM; in the data active = activation above about 80%; inconclusive = between about 30% and that limit; also: 0% is about no effect
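Cells expressing TRPV1 were dye-loaded with Fluo-8 and read kinetically: 10 s baseline, 3 min after compound (agonist portion), then 2 min after EC20 capsaicin (allosteric enhancer portion). Calcium-bound dye fluorescence at 480/520 nm.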
KCNH2 WT inh = inhibitors of human wildtype KCNH2 potassium channel; Q12809; U2OS, BacMam KCNH2, thallium flux FluxOr; hits give low values; activity change, % at 1.84 µM; 340,000 compounds, 0.37% hits;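 active = maximum activity change below -70%; inconclusive = maximum activity change between -70% and -50%; inactive = maximum activity change above -50%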; also: % is scaled to controls: 0 for no effect and ±100 for the full control effect
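U2OS cells were transduced with wild-type KCNH2 virus (2.03 x 10^8 / mL) for 4 h at room temperature, then cultured overnight at 37 C. Thallium flux was read with FluxOr dye. Rate constants were normalized to DMSO controls.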
KCNH2 3.1 block = inhibitors of human KCNH2 3.1 potassium channel isoform | U2OS KCNH2 3.1, thallium flux FluxOr; hits give low values | 340,000 compounds, 0.95% hits | activity change, % (tested at about 1.8 µM);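 active = maximum activity change below -70%; inconclusive = maximum activity change from -70% to -50%; inactive = maximum activity change above -50%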;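 also: thallium influx rate constant from kinetic fluorescence after stimulation buffer; % is scaled to controls: 0 for no effect and ±100 for the full control effect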
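FluxOr-based Tl+ influx in U2OS cells transduced with KCNH2 3.1 virus; rate constants normalized to DMSO controls.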
TRPV1 PAM = human TRPV1 potentiation. TRPV1-expressing cells, Fluo-8 calcium influx, capsaicin EC20 potentiation. potentiation, % at 8.33 µM. 320,000 compounds, 0.02% hits. AID 540277; in the data active = potentiation above about 80%; inconclusive = between about 30% and that limit; also: 0% is about no effect
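TRPV1-expressing cells were cultured overnight at 35.5C and loaded with Fluo-8 calcium dye for 40 to 90 min at room temperature. After a 10 s baseline, compound was added and calcium influx was read kinetically for 3 min (ex 480/em 520 nm).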
Active calls of the source: *; i = inactive; ? = inconclusive; / = not tested or not shown. The list is not random: actives were taken first. Their share in the collection is about 1.2%.

SMILES	TRPV1 ag	KCNH2 WT inh	KCNH2 3.1 block	TRPV1 PAM
COc1ccc(-c2csc(C3=C(O)CN(CCCN4CCCC4=O)C3=N)n2)cc1OC	-9.0	-26.3	0.6	4.1
Cc1ccccc1OCC(O)CN1CCN(C)CC1 (stereo unspecified)	6.6	4.0	0.0	9.6
CCCCn1c(C)cc2c(c1=O)C1O[C@](c3ccsc3)(Cc3cc(OC)c(OC)cc31)O2	i	/	/	i
CCN(CC)c1ccc2cc(-c3nnc(-c4ccccc4)o3)c(=O)oc2c1	101.0*	-96.0*	-40.6	0.9
CC(C)NC(=O)N(C)C[C@H]1Oc2ccc(NC(=O)Nc3ccccc3)cc2C(=O)N([C@@H](C)CO)C[C@@H]1C	/	19.3	-145.1*	/
C=CCc1cccc2cc(C(=O)NNC(=O)c3ccncc3)c(=O)oc12	81.2*	5.1	14.4	-10.3
C#Cc1ccc(CN2CCN(CCc3ccccc3)C(CCO)C2)cc1 (stereo unspecified)	2.3	11.7	-73.5*	0.0
O=C(CCCN1C(=O)c2cccc3cccc(c23)C1=O)NCc1cccs1	6.3	-7.1	-3.2	-13.3
COc1ccc(N2CCN(S(=O)(=O)c3ccc(OC)c(-c4noc(C)n4)c3)CC2)cc1	1.0	/	/	9.7
Cc1cccc(/C(N)=N/OC(=O)c2ccc3c(c2)OCO3)c1	4.0	-104.7*	-5.0	-2.2
Cc1nc(NC(=O)CSc2nnc(C)n2CC2CCCO2)sc1C (stereo unspecified)	1.4	-188.1*	15.1	1.5
COC(=O)CC(c1ccc(OC)c(OC)c1)c1ccc(OC)c(OC)c1	1.1	-211.9*	-5.2	-7.4
O=[N+]([O-])c1cccnc1Oc1ccc(C2SCCS2)cc1	/	-153.4*	16.3	/
CC(=O)/C=N/Nc1ccccc1	-4.8	-1.8	6.3	3.2
COc1ccc(C2(OC)Oc3cc(OC)ccc3C(=O)C2(O)OC)cc1 (stereo unspecified)	/	-10.6	-9.9	/
O=C(N/N=C/c1ccccc1)C(=O)N/N=C/c1ccccc1	-1.0	1.6	-4.3	3.0
O=C(CCc1nc2ccccc2[nH]1)Nc1ccc2c(c1)OCO2	-6.0	1.7	-197.6*	-19.3
COc1ccccc1N1CCN(CCNC(=O)Nc2cccc(C)c2C)CC1	12.2	-124.0*	-35.1	24.8
CC(C)n1c(CNC(=O)c2ccccc2F)nnc1SCC(=O)c1ccc(F)cc1	/	-1.6	11.1	/
CCn1nc(C)cc1C(=O)N1CCCC(Nc2ccc(C(C)C)cc2)C1 (stereo unspecified)	81.3*	24.1	16.9	-7.9
CCCCN(C)C(=O)c1nc2ccccn2c1CN1CCN(c2ncccn2)CC1	-1.1	-20.3	0.8	-10.6
COc1ccccc1/C=N/NC(=O)c1ccc(=O)n(C)c1	0.2	0.4	4.6	-1.9
OCC1(CCc2ccccc2)CCN(C/C=C/c2ccccc2)CC1	0.9	-135.4*	-106.9*	0.9
C#CCOc1nc2c(c(=O)n(C)c(=O)n2C)n1Cc1ccccc1	-1.5	-1.4	4.9	13.0
COC(=O)CSc1ncnc2c1cnn2Cc1ccccc1	29.8	-5.2	1.9	3.3
SMILES	TRPV1 ag	KCNH2 WT inh	KCNH2 3.1 block	TRPV1 PAM
CCN1C(=O)CC(Sc2ccccc2C(=O)O)C1=O (stereo unspecified)	0.8	-18.8	-104.2*	1.9
Cc1ccccc1-n1nnnc1SC1CCOC1=O (stereo unspecified)	-0.3	-6.6	12.9	0.4
COC(=O)[C@H]1[C@H]2C[C@@H]3c4[nH]c5cc(OC)ccc5c4CCN3C[C@H]2C[C@@H](OC(=O)/C=C/c2cc(OC)c(OC)c(OC)c2)[C@@H]1OC	2.0	-31.1	-72.8*	10.0
NC(=O)NC(=O)COC(=O)CCSc1ccccc1	16.3	-3.9	-1.2	-19.1
O=C(Nc1ccccc1)N1CCCN(c2nccc(C(F)(F)F)n2)CC1	87.1*	-5.6	0.9	-4.3
COc1cc2c(cc1OC)C(=O)C(Br)CC2 (stereo unspecified)	/	-5.1	-7.9	/
COC(=O)C1=C(C)N(c2ccc(F)cc2)/C(=C/c2ccc(O)cc2)C1=O	7.4	2.2	-8.9	19.8
COc1ccc(NC(=O)Nc2ccc3c(c2)C(=O)N([C@H](C)CO)C[C@H](C)[C@@H](CN(C)S(=O)(=O)c2ccccc2)O3)cc1	/	8.1	-96.6*	/
Oc1ccc(Nc2nc(Cl)nc(NCc3ccco3)n2)cc1	-1.0	-6.5	15.3	3.2
CCN(c1ccc(NC(=O)c2ccc(Cl)nc2)cc1)C(C)C	84.3*	-14.5	14.5	-11.0
